Source: PubChem BioAssay (several laboratories)
aSyn UTR inh – MLPCN primary screen, SNCA 5' untranslated region; alpha-synuclein 5'UTR reporter, inhibitor activity; inhibition, % (tested at 7.5 µM); 300,000 compounds, 0.82% hits; AID 1813, 2009; in the data active = inhibition above about 60%; inconclusive = no clear call, values can overlap the other calls;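 also: H4 neuroglioblastoma cells stably carrying SNCA 5'UTR luciferase fusion; 0% = DMSO wells and 100% = positive control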
A1 inh – caspase 3/7 activation in MEF A1-2A-BIM cells, primary screen, A1 inhibitor project, cell-based, luminescence, HTS; Caspase-Glo 3/7 luminescence, 3 h; percent of clofoctol response, vehicle zero; caspase activation, % (no concentration beside the values); 330,000 compounds, 0.066% hits;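 active = over half of replicate activation scores above 10%, or exactly half above 10 with the replicate mean above 10; inconclusive = replicate mean below 10 yet half the replicates above 10; inactive = over half of replicates below 10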
CSC inhib – cancer stem cell viability inhibitors, primary screen, luminescence. cancer stem cell-like cells viability. inhibition, % at 7.5 µM. 300,000 compounds, 1.1% hits. AID 2717, 2010; in the data active = inhibition above about 75%; inconclusive = no clear call, values can overlap the other calls; tested in HMLE shEcad cells
Beta cell apopt – inhibitors of cytokine-induced beta cell apoptosis, primary screen, luminescence; INS-1E cytokine-induced death, ATP luminescence, 48 h; percent of positive-control rescue, neutral wells zero; protection from apoptosis, % (test concentration not listed); 300,000 compounds, 0.8% hits; AID 435005, 2010;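 active = Every replicate reaches about 75%, or at least half do and their mean reaches it too, limit read from the data; inconclusive = At least half of replicates reach the limit but their mean does not; inactive = Under half of replicates reach the limit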;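 also: 0% = cytokine-treated negative control wells and 100% = positive control rescue; higher means more ATP so stronger rescue from cytokine killing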
Mdm2 MdmX PPI – inhibitors of human Mdm2-MdmX association, primary screen, cell-based, luminescence, split luciferase, SaOS-2, uHTS; Protein Mdm4 (Homo sapiens) + E3 ubiquitin-protein ligase Mdm2 (Homo sapiens), …; inhibition, % at 8 µM; 330,000 compounds, 3% hits; SaOS-2 split-luciferase Mdm2/MdmX complementation;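 active = inhibition of at least 50% at 8 µM in the primary screen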
Mdm2 MdmX conf – Mdm2-MdmX complex disruptors, retested hits, confirmation, luminescence, single concentration; shares compounds with Mdm2 MdmX PPI; AID 489028, 2010; inhibition, % at 8 µM; 10,000 compounds, 55% hits; Mdm2-MdmX binding, luminescent assay; in the data active = inhibition above about 40%
Full FLuc ctr – full-length luciferase signal inhibition, confirmation, counter-screen for Mdm2/MdmX interaction inhibitor project, cell-based, single concentration, SaOS-2; AID 504607, 2011; shares compounds with Mdm2 MdmX PPI; 6,200 compounds, 77% hits; SaOS-2 full-length luciferase counterscreen, luminescence; inhibition, % at 8 µM;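 active = mean inhibition at 8 µM reaching about 37%, which flags the compound as non-specific, limit read from the data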;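 also: p53-null SaOS-2 cells with luciferase driven by a doxycycline-inducible promoter; compound on cells about two nights before reading with doxycycline added after day one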
Numbers without * were called inactive; ? = inconclusive; . = no result given. Sampled rows, rich in hits. Any-hit rate of the full collection: about 4.1%.

SMILES | aSyn UTR inh | A1 inh | CSC inhib | Beta cell apopt | Mdm2 MdmX PPI | Mdm2 MdmX conf | Full FLuc ctr
Cc1ccc2oc3c(SCc4nc5ccccc5[nH]4)nc(C)nc3c2c1 | . | -1.3 | . | 0.3 | 13.0 | . | .
CCn1ccnc1CN(C)C(=O)c1cc(COc2ccccc2SC)on1 | -100.6 | -0.5 | -24.9 | 1.6 | -46.8 | . | .
CCCCNc1ccc(C(CC(N)=O)NC(=O)Cc2ccc(Br)cc2)cc1[N+](=O)[O-] (centres undefined) | -10.0 | 0.3 | 7.0 | -11.0 | 86.6* | 60.2* | 53.1*
CCOc1cc(-c2cc(-c3ccccc3)nc(N)c2C#N)ccc1O | 22.9 | 0.8 | . | . | 76.2* | 60.9* | 95.2*
N#Cc1ccc(-c2c(-c3ccccc3)ncc3cc(F)ccc23)cc1 | . | -4.0 | 0.8 | 7.1 | 24.7 | . | .
Cn1c(-c2ccccc2)cc2c3no[n+]([O-])c3ccc21 | -69.0 | 0.7 | 107.6* | 106.1* | 57.7* | 73.3* | 52.9*
CN1CCN(c2nc3ccccc3nc2C(C#N)C(=O)OC2CCCCC2)CC1 (centres undefined) | 14.0 | -0.6 | 3.9 | 26.8 | 51.1* | 30.9 | 84.4*
O=C(CNC(=O)c1ccco1)NCc1ccc2c(c1)OCO2 | . | -0.2 | -6.2 | -7.2 | 4.0 | . | .
Oc1ccc(C[C@@H]2CNCCN2CC2CCCCC2)cc1 | -20.7 | 1.8 | 32.4 | 1.3 | 18.7 | . | .
CCOC(=O)c1sc(NC(=O)CSc2ccccn2)c(C#N)c1C | 46.2 | 0.7 | -3.7 | . | 74.2* | 22.9 | .
Cc1ccc(C2(c3ccc(C)cc3)CC2C(=O)Nc2ccc([N+](=O)[O-])cc2O)cc1 (centres undefined) | 67.2* | 26.7* | 173.6* | 124.5* | 95.8* | 93.1* | 49.0*
CC1CCN(c2c(NCc3ccc(C(=O)N4CCc5ccccc54)cc3)c(=O)c2=O)CC1 | 88.0* | 0.5 | 54.7 | 15.8 | 64.8* | 53.3* | 39.4*
COc1ccccc1N=Nc1ccc(O)c2ncccc12 | 36.6 | -0.9 | 26.9 | 20.4 | 67.5* | 37.8 | 91.8*
COc1ccc([C@@]2(C(C)C)ON(c3ccccc3C(F)(F)F)C2=O)cc1 | . | 2.1 | 60.1 | 6.8 | 79.8* | 56.2* | 44.8*
CCCN(CCC)c1nc2ccccc2n2c(C)nnc12 | 28.4 | -0.3 | -0.3 | -1.2 | 9.1 | . | .
CCc1cc(=O)oc2cc3occ(-c4ccc(OC)c(F)c4)c3cc12 | -41.5 | 0.1 | 71.9 | 23.3 | 64.0* | 73.7* | 61.9*
O=C(NC1CCN(CC(=O)N(c2ccccc2)c2ccccc2)CC1)c1ccc([N+](=O)[O-])cc1 | 19.5 | 0.1 | 16.0 | 2.5 | 23.3 | . | .
Oc1[nH]c2ccccc2c1N=Nc1ccccc1 | -123.0 | -3.6 | -8.3 | -4.2 | -95.6 | . | .
CC1CCN(S(=O)(=O)c2ccc(NC(=S)NC(=O)c3ccc(Cl)cc3)cc2)CC1 | 2.1 | -0.6 | 0.0 | 7.1 | 53.5* | 36.2 | 71.9*
COc1cccc(N2CCN(c3ncnc4c3[nH]c3ccccc34)CC2C)c1 (centres undefined) | -73.5 | 0.2 | 7.7 | 57.8 | 100.2* | 97.6* | 3.3
Cc1occc1C(=O)Nc1ccc([N+](=O)[O-])cc1Br | -12.8 | -0.2 | . | 0.5 | 1.7 | . | .
C/C(=N\NC(=O)C(c1ccccc1)c1ccccc1)c1ccc(O)cc1 | 2.9 | -0.8 | -11.2 | -5.6 | 12.7 | . | .
COc1ccc(S(=O)(=O)N2CCCC(N(C)CCc3ccccc3)C2)cc1OC (centres undefined) | -17.2 | -0.2 | -6.8 | . | -6.7 | . | .
CN(C)CCCN(C(=O)CCS(=O)(=O)c1ccccc1)c1nc2cc3c(cc2s1)OCO3 | 7.4 | 1.6 | -10.9 | -16.7 | 66.0* | 60.6* | 56.1*
OCC[C@@H]1C[C@H](O)[C@@H](O)[C@]2(Cc3ccccc3CO2)O1 | -0.1 | 0.3 | 0.7 | -9.5 | -8.7 | . | .
SMILES | aSyn UTR inh | A1 inh | CSC inhib | Beta cell apopt | Mdm2 MdmX PPI | Mdm2 MdmX conf | Full FLuc ctr
CSCc1c(C(=O)NCCc2ccccn2)oc2ccccc12 | -9.4 | 0.0 | -5.7 | 3.4 | 16.4 | . | .
CC(C)(C)c1nnc(N/N=C/c2ccccc2O)n(N)c1=O | 110.0* | 0.5 | . | . | 58.6* | 82.1* | 22.4
O=C(Nc1ccc(Cl)cc1)c1cccc(S(=O)(=O)Nc2ccccn2)c1 | -10.4 | -0.1 | -25.2 | 0.6 | 11.3 | . | .
COC(=O)C(C)Sc1nc2c(cnn2-c2ccc(Cl)cc2)c(=O)[nH]1 (centres undefined) | 12.1 | -0.4 | 0.8 | 0.8 | 10.2 | . | .
O=C(COC(=O)[C@@H]1CC(O)CN1S(=O)(=O)c1ccc(Cl)cc1)NC(=O)NCc1ccccc1 (some centres undefined) | -1.3 | -0.2 | -12.4 | -6.5 | -1.0 | . | .
Cc1cc(C(=O)COC(=O)c2cccc(O)c2)c(C)n1C1CC1 | . | -13.7 | -5.2 | 2.1 | 36.7 | . | .
COc1cccc(CC(=O)n2nc(N)c3cc4ccc(OC)cc4nc32)c1 | 40.7 | 0.2 | 29.3 | -10.3 | 64.1* | -7.8 | .
C=CCn1c(CNS(=O)(=O)c2ccc(Br)cc2)n[nH]c1=S | 4.6 | -0.5 | -19.7 | 1.2 | -10.4 | . | .
CCC(C)Nc1ccc(NC(C)CC)cc1 (centres undefined) | . | -0.2 | 81.5* | 108.8* | 96.7* | 68.3* | 17.8
O=C(NCCCO)C(=O)Nc1ccc2c(c1)N(S(=O)(=O)c1cccs1)CCC2 | 9.2 | 0.4 | . | -6.2 | -7.5 | . | .
FC(F)(F)c1cnc(NNC(=S)Nc2ccc(Cl)cc2)c(Cl)c1 | 5.1 | -0.7 | 58.8 | 93.4* | 90.3* | 66.5* | 23.3
Cc1nn(-c2ccccc2)c(N2CCCC2)c1/C=N/NC(=O)c1cc(-c2ccccn2)nc2ccccc12 | -4.7 | 0.1 | 10.2 | 7.1 | 63.3* | 15.4 | .
CC(=O)Nc1ccc(OCC(=O)Nc2ccc(Cl)c(S(=O)(=O)N3CCOCC3)c2)cc1 | . | 0.3 | 9.1 | 3.5 | 22.4 | . | .
COc1ccc(C(=O)O/N=C(\N)c2ccc(OC)c(OC)c2)c(OC)c1 | -95.6 | -0.6 | -9.2 | 2.1 | 74.5* | 33.6 | .
S=C(Nc1cccc(Cl)c1)N(CCCN1CCCC1)Cc1cccn1Cc1ccc(Cl)cc1 | -21.1 | -0.1 | 96.0* | 19.9 | 61.9* | 33.1 | .
CCNC(=S)N/N=C/c1c(Cl)cccc1Cl | -10.5 | -0.1 | -8.8 | -5.4 | 18.9 | . | .
Brc1ccc2c(c1)C(c1ccc(N3CCOCC3)cc1)=NNC(c1cccs1)=N2 | -27.7 | -0.9 | -5.3 | 0.6 | 59.4* | -4.5 | .
CCOC(=O)c1cc(NC(=O)c2ccc(C)cc2)c(=O)oc1-c1ccccc1 | 12.0 | 1.0 | -9.4 | -4.4 | -2.7 | . | .
